The values that follow come from article PMC5700166.

Numbering of substitutions follows the chain as printed.

What all share (assay): protein-binding microarray (PBM); PBM: ~300 nM protein, 6 mM HEPES pH 7.8, 80 mM KCl, 0.5 mM EDTA, 0.5 mM EGTA, 6% glycerol, 35 ng/ul poly-dIdC, 1% milk, 1 h, room temperature; Ap Aiptasia and Nv Nematostella (sea anemones) / Co Capsaspora / Aq Amphimedon (sponge) / Dm Drosophila / Hu human; RHD is the Rel homology domain; high values mean tight binding
What all share (conditions): dsDNA, one strand shown

The target of experiment [1] is T1, GST-Nv-NF-kB (Cys allele) (Nematostella vectensis, UniProt E5G601 2-411).
T1 sequence: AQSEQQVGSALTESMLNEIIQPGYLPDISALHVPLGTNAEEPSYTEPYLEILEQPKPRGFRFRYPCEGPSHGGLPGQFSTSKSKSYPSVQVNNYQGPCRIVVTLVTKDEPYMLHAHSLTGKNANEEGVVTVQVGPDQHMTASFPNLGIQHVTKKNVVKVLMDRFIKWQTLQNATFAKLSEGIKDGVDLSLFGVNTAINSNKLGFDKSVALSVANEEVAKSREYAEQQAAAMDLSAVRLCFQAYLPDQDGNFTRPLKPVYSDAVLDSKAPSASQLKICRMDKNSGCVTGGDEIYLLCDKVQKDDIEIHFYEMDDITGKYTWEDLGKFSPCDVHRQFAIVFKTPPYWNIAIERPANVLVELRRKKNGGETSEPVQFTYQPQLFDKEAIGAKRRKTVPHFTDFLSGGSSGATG

The target of experiment [2] is T2, GST-Nv-NF-kB (Ser allele) (Nematostella vectensis, UniProt A7UNT2 2-411).
T2 sequence: T1 sequence with Q21R, C66S, S207N, E215Q, V217A, E225K, A268E, D399E

For another experiment, the target named is T3, GST-Dm-Relish (Drosophila melanogaster, UniProt Q94527 99-473).
T3 sequence: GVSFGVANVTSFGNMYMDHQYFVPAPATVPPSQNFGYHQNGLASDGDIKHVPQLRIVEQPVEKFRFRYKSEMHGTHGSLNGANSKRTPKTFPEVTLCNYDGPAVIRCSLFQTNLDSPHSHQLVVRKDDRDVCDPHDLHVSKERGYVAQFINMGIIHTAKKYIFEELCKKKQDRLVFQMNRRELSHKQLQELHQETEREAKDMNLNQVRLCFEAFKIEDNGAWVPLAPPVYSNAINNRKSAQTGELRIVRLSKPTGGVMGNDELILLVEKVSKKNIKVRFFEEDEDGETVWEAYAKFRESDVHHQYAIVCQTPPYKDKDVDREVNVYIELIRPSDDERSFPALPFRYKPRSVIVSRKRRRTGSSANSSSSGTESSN

The next experiment deals with T4, GST-Aq-NF-kB (Amphimedon queenslandica, UniProt A9Y5G7 2-389).
T4 sequence: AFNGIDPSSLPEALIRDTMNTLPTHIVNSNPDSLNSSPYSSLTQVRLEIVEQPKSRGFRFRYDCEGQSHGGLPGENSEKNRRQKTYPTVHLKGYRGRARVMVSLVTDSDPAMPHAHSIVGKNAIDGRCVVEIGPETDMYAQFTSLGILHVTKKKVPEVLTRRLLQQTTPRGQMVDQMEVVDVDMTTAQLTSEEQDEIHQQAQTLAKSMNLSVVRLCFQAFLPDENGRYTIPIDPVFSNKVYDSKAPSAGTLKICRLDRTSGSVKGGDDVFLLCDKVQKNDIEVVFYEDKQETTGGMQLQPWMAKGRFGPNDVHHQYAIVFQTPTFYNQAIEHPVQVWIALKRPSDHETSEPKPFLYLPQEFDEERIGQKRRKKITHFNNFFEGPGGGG

The next experiment has as its target T5, GST-Co-NF-kB (Capsaspora owczarzaki, UniProt F1ARL5 200-546).
T5 sequence: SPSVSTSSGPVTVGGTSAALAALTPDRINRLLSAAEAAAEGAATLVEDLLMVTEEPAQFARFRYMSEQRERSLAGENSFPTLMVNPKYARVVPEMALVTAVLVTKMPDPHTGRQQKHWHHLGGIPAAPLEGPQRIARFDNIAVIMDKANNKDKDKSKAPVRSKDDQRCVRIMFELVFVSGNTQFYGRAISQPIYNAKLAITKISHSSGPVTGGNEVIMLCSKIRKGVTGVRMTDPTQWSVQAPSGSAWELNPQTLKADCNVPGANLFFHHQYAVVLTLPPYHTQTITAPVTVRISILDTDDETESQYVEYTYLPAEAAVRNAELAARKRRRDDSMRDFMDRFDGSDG

“CCGATTAACATCAGGAAGTTACCTGATGTTAATCGGGTCTTGATTCGCTTGACGCTGCTG”: the binding signal came to 1.29 z-score in experiment [1], 1.31 z-score in experiment [2], 2.36 z-score with GST-Dm-Relish and 2.57 z-score with GST-Aq-NF-kB.

Consider “CCGATTAACATCAATTGGGAAATTGATGTTAATCGGGTCTTGATTCGCTTGACGCTGCTG”, for which the binding signal in experiment [1] was found to be 3.36 z-score; in experiment [2], 3.48 z-score; with GST-Co-NF-kB, 1.8 z-score; in the experiment with GST-Dm-Relish it was 1.48 z-score; in the experiment with GST-Aq-NF-kB, 1.63 z-score.

As to “CCGATTAACATCAGGGATCGCCCTGATGTTAATCGGGTCTTGATTCGCTTGACGCTGCTG”, the results for the binding signal (in experiment [1]; with GST-Dm-Relish; with GST-Aq-NF-kB) were 1.19 z-score, 3.26 z-score and 4.24 z-score, respectively.

On to “CCGATTAACATCACTTTGGGAAATGATGTTAATCGGGTCTTGATTCGCTTGACGCTGCTG”, for which the values for the binding signal (in experiment [1]; with GST-Co-NF-kB; in the experiment with GST-Aq-NF-kB) were 1.89 z-score, 2.05 z-score and 1.28 z-score, respectively.

“CCGATTAACATCAAAAATTTTCCTGATGTTAATCGGGTCTTGATTCGCTTGACGCTGCTG”: the binding signal with GST-Co-NF-kB came to 1.7 z-score; with GST-Dm-Relish, 2.62 z-score; with GST-Aq-NF-kB, 1.81 z-score.

Turning to “CCGATTAACATCAACCATGGGAATGATGTTAATCGGGTCTTGATTCGCTTGACGCTGCTG”, the results for the binding signal (in experiment [1]; with GST-Co-NF-kB; in the experiment with GST-Aq-NF-kB) were 1.18 z-score, 1.67 z-score and 1.99 z-score, respectively.

In the case of “CCGATTAACATCATTATGGGAAATGATGTTAATCGGGTCTTGATTCGCTTGACGCTGCTG”, the results for the binding signal (in experiment [1]; with GST-Co-NF-kB; with GST-Aq-NF-kB) were 2.63 z-score, 2.21 z-score and 1.44 z-score, respectively.

Take “CCGATTAACATCAAGGAATTTCCTGATGTTAATCGGGTCTTGATTCGCTTGACGCTGCTG”: the binding signal in experiment [1] is 1.75 z-score; in the experiment with GST-Dm-Relish it was 2.04 z-score; with GST-Aq-NF-kB, 4.35 z-score.

For the sequence “CCGATTAACATCAAGGTATTTCCTGATGTTAATCGGGTCTTGATTCGCTTGACGCTGCTG”, the binding signal worked out at 1.66 z-score in experiment [1], 1.29 z-score in experiment [2], 3.08 z-score with GST-Dm-Relish and 3.84 z-score with GST-Aq-NF-kB.

On to “CCGATTAACATCAATTCCCAACATGATGTTAATCGGGTCTTGATTCGCTTGACGCTGCTG”, for which the binding signal in experiment [1] was 2.32 z-score; with GST-Co-NF-kB, 1.84 z-score; in the experiment with GST-Aq-NF-kB, 1.17 z-score.

Consider “CCGATTAACATCAGGAATATACCTGATGTTAATCGGGTCTTGATTCGCTTGACGCTGCTG”, for which the binding signal in experiment [1] worked out at 1.47 z-score; with GST-Dm-Relish, 1.86 z-score; with GST-Aq-NF-kB, 1.69 z-score.

On to “CCGATTAACATCAGAAATGGGAATGATGTTAATCGGGTCTTGATTCGCTTGACGCTGCTG”, for which the binding signal is 2.45 z-score in experiment [1], 1.87 z-score in the experiment with GST-Co-NF-kB and 2.5 z-score with GST-Aq-NF-kB.

On to “CCGATTAACATCAGAAATTACCATGATGTTAATCGGGTCTTGATTCGCTTGACGCTGCTG”, for which the binding signal in experiment [1] came out at 1.45 z-score; with GST-Dm-Relish, 2.33 z-score; with GST-Aq-NF-kB, 1.16 z-score.

In the case of “CCGATTAACATCAATTCCCATGATGATGTTAATCGGGTCTTGATTCGCTTGACGCTGCTG”, the binding signal in experiment [1] came to 2.46 z-score; in the experiment with GST-Co-NF-kB, 1.75 z-score; with GST-Aq-NF-kB, 1.67 z-score.

With “CCGATTAACATCACCCATGGGAATGATGTTAATCGGGTCTTGATTCGCTTGACGCTGCTG”, the binding signal in experiment [1] was found to be 1.13 z-score; in the experiment with GST-Co-NF-kB it was 2.05 z-score; in the experiment with GST-Dm-Relish, 1.03 z-score; with GST-Aq-NF-kB, 2.51 z-score.

Consider “CCGATTAACATCAGGAAAAGTCCTGATGTTAATCGGGTCTTGATTCGCTTGACGCTGCTG”, for which the results for the binding signal (in experiment [1]; in the experiment with GST-Dm-Relish; with GST-Aq-NF-kB) were 1.25 z-score, 2.98 z-score and 3.07 z-score, respectively.

With “CCGATTAACATCAGGAGTATCCCTGATGTTAATCGGGTCTTGATTCGCTTGACGCTGCTG”, the figures for the binding signal in the experiment with GST-Co-NF-kB and with GST-Aq-NF-kB were 1.01 z-score and 3.53 z-score, respectively.

On to “CCGATTAACATCAGGTAATTTACTGATGTTAATCGGGTCTTGATTCGCTTGACGCTGCTG”, for which the binding signal in experiment [1] was 1.68 z-score; with GST-Co-NF-kB, 1.89 z-score; in the experiment with GST-Dm-Relish, 5.32 z-score; in the experiment with GST-Aq-NF-kB it was 2.13 z-score.

On to “CCGATTAACATCAGACATGGGAATGATGTTAATCGGGTCTTGATTCGCTTGACGCTGCTG”, for which the binding signal is 1.46 z-score in experiment [1], 2.4 z-score with GST-Co-NF-kB and 1.94 z-score in the experiment with GST-Aq-NF-kB.

For the sequence “CCGATTAACATCAACTATCCCGCTGATGTTAATCGGGTCTTGATTCGCTTGACGCTGCTG”, the binding signal in the experiment with GST-Co-NF-kB came out at 1.37 z-score; with GST-Aq-NF-kB, 1.07 z-score.

On to “CCGATTAACATCAGGGTTAGTTGTGATGTTAATCGGGTCTTGATTCGCTTGACGCTGCTG”, for which the binding signal in the experiment with GST-Co-NF-kB was determined as 1.11 z-score; in the experiment with GST-Aq-NF-kB, 1.57 z-score.

As for “CCGATTAACATCAGGAAAAAACCTGATGTTAATCGGGTCTTGATTCGCTTGACGCTGCTG”, the binding signal in experiment [1] was 1.77 z-score; in experiment [2] it was 2.77 z-score; in the experiment with GST-Dm-Relish it was 3.66 z-score; with GST-Aq-NF-kB, 3.37 z-score.

As to “CCGATTAACATCAAATTGGGAAATGATGTTAATCGGGTCTTGATTCGCTTGACGCTGCTG”, the binding signal stood at 2.55 z-score in experiment [1], 1.89 z-score with GST-Co-NF-kB and 1.16 z-score in the experiment with GST-Aq-NF-kB.

“CCGATTAACATCATTGGGAAAAATGATGTTAATCGGGTCTTGATTCGCTTGACGCTGCTG”: the binding signal worked out at 2.44 z-score in experiment [1], 3.75 z-score with GST-Co-NF-kB and 1.92 z-score with GST-Aq-NF-kB.
